Bioassay records as filed in PubChem.
sEH act = soluble epoxide hydrolase (human) activation | P34913 | purified human sEH enzymatic activity, activator screen | activation, % at 2 µM | 0.04% of 91,000 active | AID 717; in the data active = activation above about 37%
Target sequence (P34913 whole entry, looked up): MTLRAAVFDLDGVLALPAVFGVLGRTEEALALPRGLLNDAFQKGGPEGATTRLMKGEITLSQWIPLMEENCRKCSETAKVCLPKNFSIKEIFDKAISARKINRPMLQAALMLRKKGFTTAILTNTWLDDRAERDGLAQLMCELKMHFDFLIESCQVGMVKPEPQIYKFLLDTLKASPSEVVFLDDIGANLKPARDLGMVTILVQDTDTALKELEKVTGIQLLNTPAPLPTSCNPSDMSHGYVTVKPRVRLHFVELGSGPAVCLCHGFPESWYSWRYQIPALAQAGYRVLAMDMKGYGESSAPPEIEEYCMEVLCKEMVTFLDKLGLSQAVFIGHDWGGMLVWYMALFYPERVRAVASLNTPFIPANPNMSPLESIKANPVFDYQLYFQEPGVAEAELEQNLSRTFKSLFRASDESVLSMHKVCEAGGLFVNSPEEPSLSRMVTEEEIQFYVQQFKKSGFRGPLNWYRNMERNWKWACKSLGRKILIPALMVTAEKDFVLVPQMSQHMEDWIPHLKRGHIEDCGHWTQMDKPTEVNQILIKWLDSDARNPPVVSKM
CYP2C9 inhib = inhibitors of human CYP2C9 | 20% of 96,000 active | AID 777 | P11712 | CYP2C9 Supersomes, luciferin-H conversion, luminescence | inhibition, % at 5 µM;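 active = blocking of liver enzyme CYP2C9 beyond about 50% at 5 µM, limit read from the data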
CYP2C19 activ = cytochrome P450 2C19 (human) activation; P33261; recombinant CYP2C19, luciferin-H EGE luminescence; active compounds read high; 0 = fully inhibited enzyme, 1 = untreated enzyme; activation factor at 5 µM; 96,000 tested, under 10 active;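 active = activation factor of at least 2 at 5 µM in the primary screen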
CYP2C9 act = increases human cytochrome P450 2C9 activity. 1.4% of 96,000 active. activation factor at 5 µM. AID 1024. recombinant CYP2C9, luciferin-H conversion, luminescence; active compounds read high; factor 1 = untreated enzyme, 0 = blocked. P11712;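 active = activation factor of 2 or more for CYP2C9 at a 5 µM dose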
CYP2C19 inhib = human CYP2C19 inhibition; inhibition, % at 5 µM; 21% of 96,000 active; CYP2C19 Supersomes, luciferin-H EGE luminescence, 30 min; P33261;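 active = CYP2C19 inhibition above a set limit at 5 µM in the primary screen, cut at about 50% in these data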
sEH inhibitor = blocks human soluble epoxide hydrolase activity. inhibition, % at 2 µM. 0.34% of 91,000 active. P34913. recombinant human sEH enzymatic activity assay; in the data active = inhibition above about 80%
Each line names hits and unclear results; the compound was inactive in the other large screens. Rows were chosen to be rich in hits. Some 27% of all compounds tested hit in one or more screens of this group.

O=C1c2ccccc2C(=O)N1CCCc1nc2ccccc2c(=O)n1-c1cccnc1	CYP2C9 inhib 63
CC1CCCN(C(=O)CCCn2c(=S)[nH]c3ccccc3c2=O)C1 (stereo unspecified)	CYP2C9 inhib 51.2, CYP2C19 inhib 53.1
O=C(Cc1ccsc1-c1ccccc1)NO	none
COc1ccc(-n2c(=O)c3ccccc3n(CC(=O)Nc3cc(C)on3)c2=O)cc1OC	none (no result: sEH act, sEH inhibitor)
CC12CC(c3ccccc3O1)N(C(=O)c1ccco1)C(=O)N2c1ccccc1 (stereo unspecified)	none (no result: sEH act, sEH inhibitor)
COc1ccc(OC)c(N2C(=O)CC(Cc3ccc(C)cc3)C2=O)c1 (stereo unspecified)	none (no result: CYP2C9 inhib, CYP2C19 activ, CYP2C9 act, CYP2C19 inhib)
CCOC(=O)C1C(=O)NC(N2CCc3ccccc32)=NC1c1ccccc1 (stereo unspecified)	none
COc1ccc(-c2noc(CSc3nnc(-c4ccccc4)n3C)n2)cc1	CYP2C9 inhib 66, CYP2C19 inhib 84
C=CCSc1nnc(NC(=O)CSc2nnc(C)s2)s1	none
Cc1ccc(NC(=S)NCCN2CCOCC2)cc1C	sEH act 38
CCNC(=O)CN1C(=O)NC2(CCCc3cc(OC)ccc32)C1=O (stereo unspecified)	none
CC1(C)CC(=O)C2=C(C1)Oc1ncn(CCCn3ccnc3)c(=N)c1C2c1ccccc1 (stereo unspecified)	CYP2C9 inhib 90.4, CYP2C19 inhib 78.9
N#Cc1ccc(Cl)cc1NC(=O)COC(=O)c1ccc2c(c1)OCCO2	none
CC(C)(C)NCC1(CO)SC(N)=NC1=O (stereo unspecified)	none
CCCNS(=O)(=O)c1ccc(NC(=O)Cc2cccs2)cc1	none (no result: CYP2C9 inhib, CYP2C19 activ, CYP2C9 act, CYP2C19 inhib)
CCCOc1ccc(/C=C/C(=O)Nc2ccc([N+](=O)[O-])cc2C)cc1	none
COc1cc(/C=C/C(=O)c2c(O)ccc3c(C)cc(=O)oc23)ccc1O	none
CCCCCn1c(SCC2CCCO2)nc2cc(C(=O)N3CCC(C(N)=O)CC3)ccc2c1=O (stereo unspecified)	CYP2C9 inhib 53 (no result: sEH act, sEH inhibitor)
Cc1cc(C(=O)CN(Cc2ccc(F)cc2)S(=O)(=O)c2ccc3c(c2)OCCO3)c(C)n1C	CYP2C9 inhib 66, CYP2C19 inhib 60
Cc1ccc2c(c1)C(c1ccncc1)=NNC(c1ccc(C(C)C)cc1)=N2	none
COc1ccccc1NC(=O)/C(C#N)=C/C=C/c1ccco1	CYP2C9 act 3
N#CC1=C2SCN(c3ccccc3)CN2C(=O)CC1c1ccccc1Cl (stereo unspecified)	CYP2C9 inhib 61.4
Cc1ccc(S(=O)(=O)N2CCN(CC(=O)NC3CCCc4ccccc43)CC2)c(C)c1 (stereo unspecified)	CYP2C19 inhib 52
Cc1nnc(NC(=O)CSc2nnc(Cc3cccn3C)n2C)s1	none
Nc1c(S(=O)(=O)c2cccs2)c2nc3ccccc3nc2n1Cc1cccs1	none
Cc1n[nH]c(C)c1Sc1ccccc1N=Cc1cc([N+](=O)[O-])ccc1O	CYP2C9 inhib 74.0
Cc1c(C(N)=O)c(N)c(C(=O)c2ccccc2)n1-c1ccccc1	none
O=C(Nn1c(=O)[nH]c2ccccc2c1=O)c1ccco1	none
O=C(CCc1ccccc1)NC(=S)Nc1cc(C(F)(F)F)ccc1N1CCOCC1	CYP2C9 inhib 93, CYP2C19 inhib 88
CC(=O)c1ccc(N2CCN(C(=O)c3cc(-c4ccc5c(c4)OCO5)nc4ccccc34)CC2)cc1	CYP2C9 inhib 62
CCC(C)NC(=O)CSc1nnc(-c2cc(-c3cccs3)nc3ccccc23)o1 (stereo unspecified)	CYP2C9 inhib 98, CYP2C19 inhib 75
COc1ccc(-c2nnn(CC(=O)N(Cc3cccs3)C(C)C(=O)NC3CCCC3)n2)cc1OC (stereo unspecified)	CYP2C9 inhib 52.1, CYP2C19 inhib 56.6
O=C(Cn1cnc2ccc(Br)cc2c1=O)c1cccs1	CYP2C9 inhib 52, CYP2C19 inhib 78
CC(=O)Nc1cccc(C(=O)OC(C(=O)c2ccc(C)cc2)c2ccccc2)c1 (stereo unspecified)	CYP2C9 inhib 76
CN(C)c1ccc(P(=O)(OCc2ccccc2)C(O)c2ccncc2)cc1 (stereo unspecified)	CYP2C9 inhib 63.1, CYP2C19 inhib 66.1
CC(Sc1nc(-c2ccccc2)cc(C(F)(F)F)n1)C(=O)Nc1sc2c(c1C#N)CCC2 (stereo unspecified)	CYP2C9 inhib 64
COc1ccc(S(=O)(=O)n2ccc(C)n2)cc1C	CYP2C9 act 2.4, CYP2C19 inhib 50
COCCNC(=O)CN1CCC(NC(=O)Nc2ccc(C(F)(F)F)cc2)CC1	sEH inhibitor 89
CC1CCCCN1C(=S)NCCc1ccccc1 (stereo unspecified)	CYP2C19 inhib 96
Cc1ccc(C(=O)CSc2nc3cc(S(=O)(=O)N4CCOCC4)ccc3o2)cc1	CYP2C9 inhib 82 (no result: sEH act, sEH inhibitor)
COc1ccc(CNC(=O)COc2ccc(S(=O)(=O)NC(C)C)cc2)cc1	CYP2C9 inhib 86.3, CYP2C19 inhib 67.9
O=C(CC1CCS(=O)(=O)C1)Nc1ccc[nH]c1=O (stereo unspecified)	none
COc1ccc(OC)c(N(CC(=O)Nc2cccnc2)S(=O)(=O)c2ccc(C)cc2)c1	CYP2C9 inhib 94, CYP2C19 inhib 95
CC(C)CNS(=O)(=O)c1ccc(CCC(=O)Nc2ccc3c(c2)OCO3)cc1	none
CCOc1ccc(NCC(=O)Nc2ccc(C)cc2C)cc1	none
Cc1cccc(NC(=S)N(CCc2nc3cc(C)c(C)cc3[nH]2)Cc2cccnc2)c1	none
Cc1cc(NC(=O)Cn2nc(-c3ccccc3F)ccc2=O)ccc1-n1cnnn1	none
CC(=O)N1CCN(Cc2nc3cc(NC(=O)c4ccccc4C)ccc3n2C)CC1	none
CC(C1CC1)N(C(=O)c1ccccc1O)c1ccccc1 (stereo unspecified)	CYP2C19 inhib 80.2 (no result: sEH act, sEH inhibitor)
CCN(CC)S(=O)(=O)c1ccc(C2CNC(=O)C2)cc1 (stereo unspecified)	none
CCCSc1nc2c(=O)[nH][nH]c(=O)c2n1Cc1ccccc1	none (no result: CYP2C9 inhib, CYP2C19 activ, CYP2C9 act, CYP2C19 inhib)
COc1cccc(OCC(=O)N(Cc2nc(-c3ccc(Cl)cc3)no2)C(C)C)c1	CYP2C9 inhib 86.8, CYP2C19 inhib 88.4
CCC1Oc2ccc(C)cc2N(CC(=O)N(Cc2cccnc2)Cc2cccc(F)c2)C1=O (stereo unspecified)	none (no result: CYP2C9 inhib, CYP2C19 activ, CYP2C9 act, CYP2C19 inhib)
c1ccc(COc2cccc(CNn3cnnc3)c2)cc1	CYP2C19 inhib 50.3
O=C1CCCc2c1cc(C(=O)NCc1ccco1)c(=O)n2-c1ccc(Cl)cc1	CYP2C19 inhib 84
Cc1nnc(SCCn2c(Br)nc3c2c(=O)n(C)c(=O)n3C)s1	CYP2C19 inhib 80
CCOc1ccc(C=O)cc1CN1CCCCC1	none
COc1ccc(-c2noc(CN(C(=O)C(C)(C)C)C(C)C)n2)cc1	CYP2C9 inhib 57.4, CYP2C19 inhib 80.9
